# Screening results deposited in PubChem BioAssay by National Center for Advancing Translational Sciences (NCATS).
# Only some compounds are listed: those with a hit (about 21% of all), similar ones and a draw of the others.
# SARS PLP yeast: blocks SARS-CoV papain-like protease in a yeast assay | AID 485353 | S. cerevisiae expressing SARS-CoV PLpro, growth rescue | 330,000 tested, 0.19% active | Potency, µM (series often up to 32.9 µM), for the others: at the highest dose activity, positive = growth rescue, usual class: activators; calls by dose curve; further: potency means the concentration at half of the fitted maximal effect; 0% is about no effect; nearly all actives have a fitted effect of over 55% in size
# Shiga toxin inh: inhibitors of Shiga toxin in Vero cells; inhibition, % at 38.7 µM; Vero cells, Shiga toxin protein synthesis inhibition reporter; 290,000 tested, 9.2% active; in the data active means inhibition mostly above about 28%, no sharp cut-off; inactive means mostly below about 43%; further: 0% is about no effect
# CHX counter: counter-screen hit for Shiga toxin inhibitors, cycloheximide | 300,000 tested, 12% active | max response, % | AID 2314 | cell reporter, cycloheximide protein synthesis inhibition counterscreen; in the data active means max response mostly above about 13%, no sharp cut-off; inactive means mostly below about 14%; further: read at 38.3 µM for the half of the compounds with a filed dose; 0% is about no effect
# Pf growth 96h: P. falciparum growth inhibition at 96 hours; P. falciparum luciferase reporter growth, 96 h; Potency, µM (series often up to 28.7 µM), for inactives: at the highest dose activity change, negative = inhibition, usual class: inhibitors; 320,000 tested, 6.9% active; further: potency means the concentration at half of the fitted maximal effect; on the % scale 0 is the no-effect control and ±100 the full control effect
#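 Parasite growth measured via integrated firefly luciferase reporter in P. falciparum. Infected erythrocytes at 2% hematocrit, 0.05% parasitemia final were treated 96 hours at 37 C under 5% CO2, and luminescence was read.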
# Pf growth 48h: P. falciparum growth inhibition at 48 hours (one generation); P. falciparum luciferase growth in erythrocytes, 48 h; Potency, µM (series often up to 28.7 µM), for inactives: at the top dose activity change, negative = inhibition, usual class: inhibitors; 310,000 tested, 5.9% active; AID 504832; further: potency means the concentration at half of the fitted maximal effect; on the % scale 0 is the no-effect control and ±100 the full control effect
#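 Firefly luciferase activity from engineered P. falciparum reports growth; inhibitors lower the luminescent signal. Cultures contained 2% hematocrit erythrocytes at 0.1% final parasitemia.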
# NS1 function inh: influenza NS1 inhibition. AID 2326. Potency, µM (highest dose often 46.1 µM), inactives show top-dose activity, positive = more growth. 270,000 tested, 0.4% active; calls by dose curve; further: potency means the concentration at half of the fitted maximal effect; actives are rising curves; nearly all actives have a fitted effect of over 50% in size
#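 Growth recovery, yeast-based: influenza A NS1 expressed in S. cerevisiae causes slow growth, and suppressors are detected by OD600. The parent strain without NS1 is used as positive control.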
# An asterisk follows results filed as active; ? = inconclusive; / = not tested or not shown; [ ] = dose if it differs, or a comment. Unless noted, the call rests on the fitted dose curve; in most records, active means well fitted inhibition curve with a large enough effect; inconclusive means small, poorly fitted or top-dose-only effect, or another doubt; inactive means no such curve, though single readings can be large or run the other way.
SMILES,SARS PLP yeast,Shiga toxin inh,CHX counter,Pf growth 96h,Pf growth 48h,NS1 function inh
COc1ccc(S(=O)(=O)N2CCCCC2)cc1NC(=O)CCOc1cc(C)ccc1C,-3.7%,/,/,11.7µM*,?,/
Cc1ccc(CNC(=O)C2CCN(c3nn4c(=O)cc(C)nc4s3)CC2)cc1,-2.9%,14.2,39.1,-22.9%,15.6%,-4.2%
Cc1ccc(NC(=O)c2noc(C(C)C)c2[N+](=O)[O-])cc1,-0.2%,78.4*,55.4*,?,?,/
COc1ccc(NC(=O)CN2C(=O)c3ccccc3Sc3ccc(C(=O)N4CCOCC4)cc32)c(OC)c1,-4.5%,-9.6,1.2,-13.8%,10.4µM*,/
O=C(CSc1cccc2cccnc12)Nc1ccc(S(=O)(=O)N2CCOCC2)cc1,-1.1%,25.3,14.3,-8.6%,11.7µM*,?
COc1ccc(C(=O)COC(=O)c2ccccc2C(=O)N(C)c2ccccc2)c(OC)c1,0.2%,/,/,0.0%,?,/
O=C(NCc1ccccc1CN1CCCC1)C1CCN(C(=O)c2ccc(F)cc2)CC1,-0.6%,/,/,-8.3%,?,/
Cc1cc(C)n(C(=O)C(C)N2C(=O)c3ccccc3C2=O)n1 (stereo not drawn),8.4%,-6.4,-4.5,32.0%,22.6%,3.8%
Cc1ccc(C(=O)Nc2sc(C)c(-c3ccccc3)c2C(N)=O)cc1[N+](=O)[O-],4.8%,127.1*,61.9*,141.3%[5.75 µM],223.0%,8.5%
COc1ccccc1-c1nc(SCc2ccccn2)n[nH]1,-4.9%,75.8*,41.3*,46.5%,50.3%,-14.3%
CC(=O)N(Cc1ccco1)c1nc(C(=O)Nc2ccc(Cl)cc2)c(C)s1,-12.4%,95.1*,45.6*,-3.0%,-7.9%,-8.0%
COc1cc(C(=O)N2CCC(O)(c3ccccc3)CC2)cc(OC)c1OC,7.8%,-12.0,-3.4,?,/,-1.3%
CCN(CC(=O)Nc1ccc(OC)cc1)C(=O)Cc1coc2cc(C)c(C)cc12,-3.3%,/,/,?,?,/
COc1ccc(C(=O)N2CCN(c3ccccc3)CC2)cc1S(=O)(=O)N1CCOCC1,0.1%,-4.3,0.9,3.4%,5.1%,2.9%
O=C(CN(C(=O)Cn1nnc(-c2ccc(F)cc2)n1)c1ccc(F)cc1)NC1CCCC1,1.2%,-7.2,1.6,?,?,4.4%
Cc1[nH]n(-c2ccccc2)c(=O)c1-c1ccccc1,11.9%,-3.8,-3.3,-10.9%,?,1.5%
CC1CCN(Cc2nnnn2CCCC(=O)N(C)C(C)c2ccccn2)CC1 (stereo not drawn),3.4%,13.6,11.6,-11.6%,3.1%,8.5%
CC(C)N1C(=O)S/C(=C/c2ccc3c(c2)n(C)c(=O)n3C)C1=O,5.6%,-4.3,-3.6,?,11.5%,5.8%
COc1ccc(/C=N/NC(=O)c2ccc(COCC(F)(F)C(F)F)cc2)cc1,-4.5%,-1.4,-3.0,-12.9%,-8.5%,3.5%
COc1ccc(C(=O)CSc2nnc3ccccn23)cc1OC,-3.5%,45.4,22.3*,?,13.2%,/
CCC(C(=O)NCCC(C)C)n1ccc2cc(S(=O)(=O)N3CCCCC3)ccc21 (stereo not drawn),-0.4%,-6.7,15.6,36.4%,11.7µM*,17.1%
CCCCCN(C(=O)CCC(=O)OCC(=O)c1cccc(OC)c1)c1c(N)n(CCCC)c(=O)[nH]c1=O,3.1%,-5.2,4.1,-0.2%,-0.2%,5.7%
CNC(=O)ON(C(=O)NC)C1N(C)C(=S)SC1(C)C (stereo not drawn),-7.6%,21.9,13.2*,/,6.2%,-75.5%
O=C(Nc1ccc2c(c1)OCCO2)c1ccccc1F,-4.5%,50.3*,46.7*,?,/,-58.2%
CCOc1ccccc1NC(=O)CN1C(=O)COc2ccccc21,-0.8%,7.4,-2.8,11.7µM*,-11.1%,6.1%
SMILES,SARS PLP yeast,Shiga toxin inh,CHX counter,Pf growth 96h,Pf growth 48h,NS1 function inh
O=C(O)CCC(=O)N1CCc2cc(S(=O)(=O)N(CCc3ccccc3)Cc3ccccc3)ccc21,5.1%,-13.1,-3.6,/,?,21.9%
COc1ccc(Cl)cc1NC(=O)C1CC(c2ccccc2O)=NO1 (stereo not drawn),-1.0%,31.0,-1.1,-10.8%,0.0%,18.0%
CCCn1nc(NC(=O)c2cccs2)c2cc3ccccc3nc21,-7.3%,43.3,9.8,?,?,-61.8%
C[N+]1=C(/C=C/Nc2ccccc2Cl)C(C)(C)c2ccccc21,-7.5%,-8.1,-3.7,?,11.7µM*,-7.8%
COc1cccc(/C=C/C(=O)N2CCN(S(=O)(=O)c3ccccc3)CC2)c1OC,2.3%,-5.1,-3.0,?,159.4%,-3.3%
CCOc1ccc(NC(=O)Nc2ccccc2C(N)=O)cc1,-3.7%,45.8*,29.4*,3.8%,12.3%,-1.3%
N#C/C(=C\c1ccc(OCc2ccccc2)cc1)C(=O)Nc1ccc(C(=O)O)cc1,2.4%,45.5*,25.8*,33.6%,9.8%,-56.0%
Cc1ccc(C(=O)Nc2ccc(F)cc2F)o1,-3.7%,34.4,43.8*,76.1%,/,-7.8%
COc1ccc(/C=N/N2CCN(c3ccc(Cl)cc3)CC2)cc1,2.7%,/,-2.5,63.4%,74.2%,17.8%
O=C(CNC(=O)c1ccccc1F)N/N=C/c1cccnc1,3.7%,16.5,30.8*,75.2%,35.5%,-8.0%
Cc1ccc(C(=O)NC2CCN(CCCC(=O)c3ccc(F)cc3)CC2)cc1,7.1%,-7.6,-3.3,?,10.4µM*,8.7%
CN(CC(=O)Nc1ccc(F)c(F)c1F)C(=O)C1CCC1,1.6%,/,/,17.5%,-14.0%,/
NC(=S)Nc1ccc(F)c(F)c1F,4.8%,-3.7,-0.8,35.4%,2.62µM*,-9.9%
O=C(CCNS(=O)(=O)c1ccc(OC(F)(F)F)cc1)NC1CC1,3.1%,/,/,/,/,/
CCOC(=O)C1(C(C)(C)CC)CC(CSc2nc3ccccc3[nH]2)OC1=O (stereo not drawn),-25.8%,1.9,-1.7,-22.0%,8.28µM*,-22.8%
CCOC(=O)c1cn2ccc(C)cc2n1,-1.0%,76.8*,29.0*,22.6%,53.3%,-2.7%
COc1cc(SC)ccc1C(=O)N(C)CC(=O)Nc1cccc2ccccc12,16.3%,/,/,-6.6%,?,/
N#C/C(=C/c1cccs1)c1ccccn1,-6.6%,72.5*,34.9*,75.3%,98.2%,-4.3%
CCOc1ccc(-c2cn(-c3ccc(OC)cc3)c(SC)n2)cc1,-52.6%,113.3*,68.4*,?,167.9%,?
